# Data reported in the supplement of paper PMC5499739.
# Over roughly 16,000 sequences, “Z-score” has its median near -0.37; the highest 2% begin near 3.1. The sample as a whole holds a higher share of the highest values than the screen did.
# Test system: RBM10 RRM1-ZnF-RRM2 (GST-tagged construct)
# Test: RNAcompete 7-mer binding Z-score; higher = stronger binding preference
# Method: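 RNAcompete: 20 pmol GST-tagged RBM10 RNA-binding constructs were incubated with a designed RNA pool of about 241,000 sequences up to 41 nt (1.5 nmol) on glutathione beads for 30 min at 4 °C and washed. Bound RNAs were identified by microarray hybridisation. Each RNA 7-mer is scored by a one-sided Z-score of its enrichment, computed over probes that contain the 7-mer within longer pool sequences.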
row,Sequence,RNAcompete 7-mer binding Z-score
1,AAGGUAU,2.03
2,UGGAGUG,2.72
3,CUAGGGG,1.97
4,CUAGACA,-0.621
5,CGAGAGG,1.46
6,CGAGGGC,1.41
7,AAGGGAG,4.04
8,GGGUGUG,3.51
9,GGAGGCU,1.29
10,CAAGGGU,2.85
11,UGACACA,-0.315
12,CCCCCCA,-0.38
13,ACGCAAC,-0.479
14,UAUUGCG,-0.278
15,AGAGCGA,0.581
16,CAGGUAG,2.68
17,GAACGGC,0.84
18,GUUUUGU,0.024
19,AGGGGCA,2.36
20,UGAUUCC,-0.668
21,GGGAAGU,2.76
22,CUUUAUA,-0.752
23,UAGGAAG,1.94

row,Sequence,RNAcompete 7-mer binding Z-score
1,AUUGGGG,3.16
2,AGAAGAA,1
3,GAGGGUG,3.5
4,CUUCUCA,-0.981
5,UGGGGGC,3.18
6,UGAAAUU,-0.686
7,GAUUGCC,-0.672
8,GCGUGUG,0.618
9,ACUUGGU,-0.267
10,UGAAGAU,-0.00877
11,AGGGACG,2.37
12,GAGAAGA,1.04
13,UCCUGAC,-0.788
14,GUGGAGG,4.09
15,UACUCUC,-0.734
16,CUCGCGU,-0.635
17,GGCUAAA,0.661
18,UCGGAAC,0.0532
19,UGGGUAG,3.34
20,GGGAAGA,3.65
21,GCGGGAG,2.64
22,UUGUCAA,-0.741
23,CUGGGGC,0.956

row,Sequence,RNAcompete 7-mer binding Z-score
1,AAGCUCA,-0.635
2,CGAACGC,-0.256
3,AUCUUGG,-0.311
4,AAGAAGA,1.03
5,AGGUAGG,3.72
6,GGGAACG,3.86
7,AGGGGUA,3.66
8,UCGGCUA,-0.537
9,CUUACAA,-0.785
10,GUGUGGG,3.75
11,GUUGCCG,-0.216
12,CAUUUGC,-1.04
13,GUUGGGG,3.69
14,AAGGAAG,4.04
15,AGAGGCA,0.421
16,GAGGGCG,2.81
17,GGGAGCG,3.23
18,GGCCGGU,0.279
19,UGGAGGG,4.26
20,CCCAGCU,-0.657
21,CCAUAGA,-0.464
22,UUCGGGA,0.734
23,GGGCGAG,3.88

row,Sequence,RNAcompete 7-mer binding Z-score
1,AGGAAUG,2.07
2,GACAAGU,0.148
3,AACCCUU,-1.03
4,GCCAUCG,-0.646
5,AAUAGGU,1.27
6,ACGGGUG,3.24
7,GAAUGGG,4.77
8,GCUGGGU,1.78
9,UCUGGUC,-0.522
10,GUAAGUC,-0.0743
11,GCGGGUA,2.5
12,GUAAGGG,3.65
13,CGCUAAU,-0.628
14,UCGUUCA,-0.508
15,UGCCACU,-0.741
16,GCAGGGA,2.94
17,GUCCGUA,-0.471
18,CAAUGCA,-0.362
19,UGUAACU,-0.358
20,AGGAUAA,1.21
21,UACACCC,-0.77
22,AUCCCUC,-0.759
23,UAGGGGG,3.4

row,Sequence,RNAcompete 7-mer binding Z-score
1,AGGGCUA,1.17
2,ACGAGGC,0.742
3,UGGUGUG,2.21
4,GGAAGGC,3.04
5,ACUUUCU,-0.959
6,GCGUGGA,2.22
7,CUUAGCU,-0.832
8,GAAGUCG,0.428
9,UAGGAGC,1.74
10,CAAUGGG,3.4
11,AAGGGGG,3.91
12,CGGGGUA,3.42
13,UUGAGGA,1.04
14,GGACAGG,3.23
15,CUUUUGA,-0.755
16,UCGGGAA,1.4
17,CAAAGGG,2.78
18,ACGGGUC,1.42
19,AAUGGUC,0.822
20,AAAAUUU,-0.544
21,UGAGCAU,-0.0634
22,UAAGCCA,-0.712
23,CGAUAUC,-0.5

row,Sequence,RNAcompete 7-mer binding Z-score
1,GUUAGGG,3.65
2,GGAAGGU,3.94
3,GAGGGGU,3.64
4,AUCGGCG,0.337
5,UGGAUGA,1.82
6,GUGGGAG,3.99
7,CGUGGUG,1.44
8,UGAUAUA,-0.366
9,CUUUCGC,-0.967
10,CAAUGGA,1.4
11,ACGAUAC,-0.413
12,UGCUCCC,-0.821
13,CCACGAA,-0.544
14,AGGUGGG,3.44
15,CCGGGGU,1.71
16,UUGGAAU,0.57
17,GGGAAAA,3.43
18,GAGACCG,-0.0452
19,GAGCGGU,1.51
20,AACCGUG,-0.00148
21,CGGGUUU,1.01
22,CGGUAAA,0.352
23,GAGGGAU,3.31

row,Sequence,RNAcompete 7-mer binding Z-score
1,UCAUACA,-0.464
2,UGGGUAC,2.59
3,UGUGGGC,1.83
4,AAGGAGU,3.12
5,CGGGGAA,2.76
6,CAAGGAG,2.31
7,UGUUUUU,-0.46
8,ACAGAUC,-0.508
9,AGAGGGU,2.21
10,CCGUUUU,-1.01
11,AAGAGGU,1.66
12,CGGGGAG,2.54
13,AACCAGU,-0.235
14,AGCAUUU,-0.726
15,GAGGGAC,2.02
16,AGCGCUG,-0.0889
17,UCGGGGA,1.7
18,UGGUACA,0.949
19,AGUUUUG,-0.0707
20,GCAGCGG,2.14
21,UGGGGAU,3.05
22,GAAGGUA,4.04
23,GGGGAUA,3.16

row,Sequence,RNAcompete 7-mer binding Z-score
1,UUGGGGU,2.84
2,GGGGGAG,2.6
3,GUAAAGG,3.36
4,GAGGGGC,2.44
5,GGGGUUA,3.07
6,GGGUGCA,3
7,AGGGUCU,0.559
8,GUAAAAA,0.253
9,GCGGCUA,0.21
10,AGUCCUC,-0.708
11,CUGGGUG,1.82
12,CGCGGGG,2.32
13,UCCCCCU,-0.566
14,UUGGGUU,2.05
15,AAAAUGG,2.68
16,CAUGCAA,-0.289
17,GACAAGC,-0.0233
18,GGCAAAG,1.95
19,UAGUGGA,1.52
20,GAGGUAA,2.53
21,AGGGGCG,2.07
22,GGGAGGC,3.2
